“And” between values parts separate entries of the source, which are not always exact repeats. Equal values may be shown once. About 83,000 compounds went through this panel and 20% of them were active in at least one assay; those are over-represented in the sample as a whole.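 Method: cells in 96-well plates; compound added at one concentration; 48 h incubation; percent growth measured; values under 10 scored active.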 Values without a mark were called inactive. The source made the active and inactive calls.

The test system of the assay is MDA-MB-468 breast. Kind of assay: NCI-60 one-dose screen, 48 h (100 = growth as untreated, 0 = no growth, -100 = all killed). Conditions: 10 µM unless noted.
As to `O=C(c1cccs1)c1ccccc1Cc1ccccc1`, the growth was 100%.
The same measure for `O=C1C=C(Nc2cccc(Br)c2)c2ccccc2C1=O`: 90.2%; for `COc1cc(-c2cc(-c3cc4c([nH]c5ccccc54)c(-c4cc(OC)c(OC)c(OC)c4)n3)cc(-c3ccccc3)n2)cc(OC)c1OC`: 8.91% (active).
As to `Clc1ccc2c(c1)C(N1CCNCC1)=Nc1ccccc1O2`, the growth is -48.3% (active).
The same measure for `CCNC(=O)Oc1ccc(/C(=C(/C)c2ccccc2)c2ccc(OCCN3CCCC3)cc2)cc1`: 80.3%; for `O=C(CCCCCCN1CC(=O)N2[C@@H](c3ccccc3Br)c3[nH]c4ccccc4c3C[C@H]2C1=O)NO`: 36.2%.
The same measure for `CSc1nc(N)c2[nH]c(-c3cc4ccccc4[nH]c3=O)nc2n1`: 1.87% (active); for `COc1cccc2cc(-c3cc4ccccc4[nH]3)/c(=N/C(=S)Nc3ccc(C)cc3)oc12`: 81.6%.
The same measure for `O=C1/C(=C/c2cccc(Br)c2)COc2ccc(O)cc21`: 53.1%.
Consider `CCCCn1c(-c2ccc(-c3nc(-c4ccc(Cl)cc4)no3)cc2)nc(-c2ccccc2)c1-c1ccccc1`, for which the growth is 106%.
With `COc1ccc(-c2nc(C#N)c(N3CCC(S(=O)(=O)N4CCOCC4)CC3)o2)cc1`, the growth is 107%.
The same measure for `O=[N+]([O-])c1ccc(NS(=O)(=O)c2ccccc2)c2ccccc12`: 17%; for `CN1CCN(Cc2ccc(NC(=O)c3cncc(C#Cc4c(N)ncc5ccc(F)cc45)c3)cc2C(F)(F)F)CC1`: 54.3%; for `O=C(N/N=C\c1cc(Cl)ccc1O)N/N=C/c1cc(Cl)ccc1O`: 61.5%.
The same measure for `C[C@@H]1CCC[C@H]1CC(N)C(=O)O` (stereo not given in full): 92.8%; for `CCc1cc2n(n1)-c1ncc(C(=O)OC)cc1Oc1ccccc1-2`: 95.2%; for `Clc1cccc(C2Cc3cnccc3-c3[nH]c4ccncc4c32)c1` (stereo not given): 5.96% (active).
Turning to `CS(=O)(=O)N1CCc2c(-c3cnc(N)nc3)nc(N3CCOCC3)nc21`, the growth is -27.9% (active).
Regarding `CC/C(Cc1ccccc1)=C(/c1ccc(O)cc1)c1ccc(OCCN2CCCC2)cc1`, the growth was -82.1% (active).
The same measure for `NC(=O)c1cc(Cl)ccc1NC(=O)COc1ccccc1`: 21%; for `Cc1onc(-c2c(F)cccc2Cl)c1-c1ncc(-c2ccc(Br)cc2)o1`: 28.4%.
For the compound `Cn1ncc(Cl)c1-c1cc(C(=O)N[C@H](CN)Cc2cccc(F)c2)sc1Cl`, the growth was -62.5% (active).
As for `Cc1cnc(C(=O)NNc2nc3sc4c(c3c(=O)[nH]2)C(C)CCC4)cn1` (stereo not given), the growth is -10.4% (active).
With `CC1(c2ccccc2)OC1C(=O)O` (stereo not given), the growth is 99.2%.
The same measure for `COc1ccc(Nc2[nH]n(C3=Nc4ccccc4Sc4ccccc43)c(=O)c2C#N)cc1`: -3.96% (active); for `CNc1nnc2n(-c3ccccc3)c(=O)c3cnn(-c4ccccc4)c3n12`: 103%.
`c1ccc(C2=NN[C@H](c3cn(-c4ccccc4)nc3-c3ccccc3)C2)cc1`: the growth was 28.2%.
The same measure for `O=C(/C=C/c1cccc(O)c1)c1cccc(-n2cc(-c3ccc4ccccc4c3)[nH]c2=O)c1`: -79.7% (active); for `COc1cc(/C=C/c2cn[nH]c2-c2ccc(C)cc2)cc(OC)c1OC`: 12.9%; for `NC(=O)CSc1nc(-c2ccc(F)cc2)cc(-c2ccco2)n1`: 71.7%.
On to `COc1ccc(/C=C/C(=O)c2ccc(Nc3ncnc4ccccc34)cc2)cc1OC`, for which the growth was 60.7%.
For the compound `CC[C@H](C)[C@H]1NC(=O)[C@@H]([C@H](O)C(C)C)NC(=O)[C@@H](C)N(C)C(=O)[C@H](C)N(C)C(=O)[C@H](CC(C)C)NC(=O)[C@H](CC(C)C)N(C)C(=O)[C@H](C)N(C)C1=O`, the growth was -5.6% (active).
For the compound `Nc1ccccc1SC(CC(=O)c1ccccc1)c1ccc([N+](=O)[O-])cc1` (stereo not given), the growth was 93.4% and 81.8%.
The same measure for `Nc1nc(=S)c2ncn(C3OC(COC(=O)c4ccc(Cl)cc4)C(OC(=O)c4ccc(Cl)cc4)C3OC(=O)c3ccc(Cl)cc3)c2[nH]1` (stereo not given): 23.6%.
The same measure for `O=C1C=C(Cl)C(=O)c2ccccc21`: -6.29% (active); for `COc1ccc2c(c1)c(CC(=O)[Se]CCC#N)c(C)n2C(=O)c1ccc(Cl)cc1`: -36% (active); for `COc1nc(N(C)O)nc(N(C)O)n1`: 29.4%.
The same measure for `COc1cc(-c2ccc[nH]2)[nH]c1/C=C1\N=C(C)C(C(=O)NC(C)C)=C1C`: 44%; for `CCc1ccc(-c2ccc(Nc3ccccc3)nn2)cc1S(N)(=O)=O`: 34.4%; for `COc1c(N2CC3CCCNC3C2)c(F)cc2c(=O)c(C(=O)N/N=C/c3ccccc3)cn(C3CC3)c12` (stereo not given): 83.7%.

The values are drawn from PubChem BioAssay (NCI).
